# Test results: PubChem BioAssay AID1347417 (National Center for Advancing Translational Sciences (NCATS), 2020)
# Out of some 120,000 compounds screened, about 5,300 (4.4%) were called active. Where a call stands in place of a potency, no number is given. Another 22% or so got no clear call; they are omitted. Calls follow the shape of the dose curve; as a rule, active = well fitted inhibition curve with a large enough effect; inconclusive = small, poorly fitted or top-dose-only effect; inactive = no such curve, though single readings can be large or run the other way. This excerpt belongs to a sample that is enriched for actives.
# Assay: qHTS Primary assay for Inhibitors of Plasmodium falciparum Dd2 growth in vitro; also: nearly all actives have a fitted effect of over 65% in size
# Conditions: P. falciparum Dd2 growth, SYBR Green, 72 h; series mostly up to 28.9 µM
# In short: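 Readout: SYBR Green fluorescence, 485 nm excitation, 535 nm emission, after ~16 h lysis at 37C. Before that, Dd2-infected red cells (2.5% hematocrit) grew 72 h with compound, 29 uM top final concentration.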
# Potency is read from the fitted curve at half-maximal effect.
row,Structure (SMILES),Potency
1,CCOCCN1C(=O)COC[C@@H]1[C@H](O)c1ccc(NC(=O)c2cnccn2)cc1,inactive
2,COc1ccc(NC(=O)Cn2c(=O)n(Cc3ccc(C(=O)NCc4ccccc4Cl)cc3)c(=O)c3ccccc32)cc1,10 µM (active)
3,Cc1ccc(S(=O)(=O)Nc2nc3c(s2)C[C@@H]2[C@](C)(CO)[C@H](O)CC[C@@]2(C)[C@@H]3CC(=O)O)cc1,inactive
4,COCC(=O)Nc1nc2c(s1)C[C@@H]1[C@](C)(CO)[C@H](O)CC[C@@]1(C)[C@@H]2CC(=O)NCCN1CCOCC1,inactive
5,O=C(c1cccc(Cl)c1)N1CCN(c2cc(-c3cccs3)[nH]n2)CC1,inactive
6,Cc1ccccc1Nc1nn2c(=O)c3ccc(C(=O)NCCc4ccc(Cl)cc4)cc3nc2s1,3.16 µM (active)
7,Cn1cc(-c2ccccc2)cc1C(=O)NCc1ccc(N2CCOCC2)cc1,inactive
8,Cc1ccc(-c2cn3c(n2)sc2cc(C(=O)NCCCc4ccccc4)ccc23)cc1,inactive
9,Cc1ccc(S(=O)(=O)c2cn(Cc3ccccc3)c3cc(N4CCCC4)c(F)cc3c2=O)c(C)c1,12.6 µM (active)
10,Cn1c(=O)c(=O)n(C)c2cc(NC(=O)c3ccccc3Br)ccc21,inactive
11,CN1C(=O)CS(=O)C12CCN(S(=O)(=O)c1ccc(F)cc1)CC2 (stereo unspecified),inactive
12,Cc1ccc(CNC(=O)c2ccc3c(c2)N(C)C2CCCCN2C3=O)cc1C (stereo unspecified),inactive
13,CN(C)c1ccc(NC(=O)Cn2nc3n(c2=O)CCCCC3)cc1,inactive
14,COc1ccc(-c2nc(C)nc3c2CN([S+](=O)([O-])c2onc(C)c2C)CC3)cc1,inactive
15,Cn1c(=O)n(C)c2cc(NS(=O)(=O)c3ccc(F)cc3)ccc21,inactive
16,Cc1ccc(-c2nocc2CCC(=O)N2CCN(c3ccccc3F)CC2)cc1,inactive
17,Cc1ccc(Cl)cc1NC(=O)CN1C(=O)NC2(CCC(C)CC2)C1=O (stereo unspecified),inactive
18,O=C1CN(Cc2cc3cc4c(cc3[nH]c2=O)OCO4)CCCN1,inactive
19,O=C(c1cccc(F)c1)N1CCOC[C@H](Oc2ccc(C(F)(F)F)cc2)C1,inactive
20,COc1ccc(-c2noc(-c3cccn3CC(=O)Nc3cc(Cl)ccc3OC)n2)cc1F,3.98 µM (active)
21,O=C(NC1CCN(c2cc(-c3ccc(Cl)cc3)[nH]n2)CC1)c1ccccc1F,inactive
22,COc1cc(OC)c(NC(=O)Cn2ccn3nc(-c4ccccc4)c(CO)c3c2=O)cc1Cl,inactive
23,N#Cc1ccc(CN2CCC3(Cc4ccccc4NC3=O)C2)cc1 (stereo unspecified),inactive
24,Cc1noc([C@@H]2CN(Cc3ccc(C)o3)C[C@H]2CO)n1,inactive
25,O=C1CCN(C(=O)C2CCN(C(=O)NC3CCCCC3)CC2)CCCCCCN1,inactive
26,CC(C)(C)OC(=O)N1CCC(c2c(C(=O)Nc3ccc4c(c3)OCO4)cnn2-c2ccccc2)CC1,5.01 µM (active)
